Source: PubChem BioAssay AID1159580 (chemical genetic matrix, 2015)
The whole screen tested about 5,500 compounds, of which about 2,000 (36%) were called active. Not shown: some 18% with an inconclusive outcome. No stated cut-off is given here; in the data, active means normalized growth mostly below about 0.91 (no sharp cut-off); inconclusive means no clear call, values can overlap the other calls; inactive means mostly above about 0.92. The list shows a part of the results.

Experiment: chemical genetic growth profiling, strain panel (AID 1159580);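 further: tested at 20 µM; growth read once vehicle control cultures reached saturation at 30 °C; 1 = growth at the plate median or of vehicle wells; lower values mean less growth of the strain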
Conditions: growth OD

Measured: normalized growth

O=C(O)c1ccccc1O
inactive: S. cerevisiae deletion strains, locus YJR066W, strain TOR1, active compounds read low 0.951 | S. cerevisiae deletion strains, locus YJR075W, strain HOC1, active compounds read low 1.01 | S. cerevisiae deletion strains, locus YKL009W, strain mrt4, active compounds read low 1.05 | S. cerevisiae deletion strains, locus YKL068W, active compounds read low 0.982 | S. cerevisiae deletion strains, locus YKL085W, strain MDH1 (second series), active compounds read low 0.989 | S. cerevisiae deletion strains, locus YKL085W, strain MDH1, active compounds read low 0.989 | S. cerevisiae deletion strains, locus YKL160W, strain elf1, active compounds read low 0.971 | S. cerevisiae deletion strains, locus YKL190W, strain CNB1, active compounds read low 0.998 | S. cerevisiae deletion strains, locus YKR001C, strain vps1, active compounds read low 1.02 | S. cerevisiae deletion strains, locus YKR091W, strain srl3, active compounds read low 0.99 | S. cerevisiae deletion strains, locus YLL001W, strain dnm1, active compounds read low 0.97 | S. cerevisiae deletion strains, locus YLL026W, active compounds read low 0.991 | S. cerevisiae deletion strains, locus YLL041C, strain sdh2, active compounds read low 0.99 | S. cerevisiae deletion strains, locus YLR027C, strain aat2, active compounds read low 0.997 | S. cerevisiae deletion strains, locus YLR039C, strain RIC1, active compounds read low 0.978 | S. cerevisiae deletion strains, locus YLR058C, strain SHM2, active compounds read low 0.994 | S. cerevisiae deletion strains, locus YLR102C, strain apc9, active compounds read low 1.01 | S. cerevisiae deletion strains, locus YLR113W, strain HOG1, active compounds read low 0.987 | S. cerevisiae deletion strains, locus YLR221C, strain rsa3, active compounds read low 1 | S. cerevisiae deletion strains, locus YLR258W, strain gsy2, active compounds read low 0.979 | S. cerevisiae deletion strains, locus YLR262C, strain YPT6 (second series), active compounds read low 0.957 | S. cerevisiae deletion strains, locus YLR262C, strain YPT6, active compounds read low 0.973 | S. cerevisiae deletion strains, locus YLR268W, strain sec22, active compounds read low 1.04 | S. cerevisiae deletion strains, locus YLR320W, strain mms22, active compounds read low 1.03 | S. cerevisiae deletion strains, locus YLR330W, strain CHS5, active compounds read low 1 | S. cerevisiae deletion strains, locus YLR342W, strain FKS1 (second series), active compounds read low 1.01 | S. cerevisiae deletion strains, locus YLR342W, strain FKS1, active compounds read low 0.975 | S. cerevisiae deletion strains, locus YLR357W, strain rsc2, active compounds read low 0.956 | S. cerevisiae deletion strains, locus YLR370C, strain arc18, active compounds read low 0.988 | S. cerevisiae deletion strains, locus YLR371W, strain rom2, active compounds read low 1.01 | S. cerevisiae deletion strains, locus YLR384C, strain iki3, active compounds read low 0.96 | S. cerevisiae deletion strains, locus YLR418C, strain cdc73, active compounds read low 1.01 | S. cerevisiae deletion strains, locus YML016C, strain PPZ1, active compounds read low 1 | S. cerevisiae deletion strains, locus YML032C, strain rad52, active compounds read low 1.04 | S. cerevisiae deletion strains, locus YML120C, strain ndi1, active compounds read low 0.985 | S. cerevisiae deletion strains, locus YML124C, strain tub3, active compounds read low 1.01 | S. cerevisiae deletion strains, locus YMR058W, strain fet3, active compounds read low 0.998 | S. cerevisiae deletion strains, locus YMR078C, strain ctf18, active compounds read low 1.02 | S. cerevisiae deletion strains, locus YMR125W, strain sto1, active compounds read low 0.923 | S. cerevisiae deletion strains, locus YMR129W, active compounds read low 0.971 | S. cerevisiae deletion strains, locus YMR205C, strain PFK2, active compounds read low 0.985 | S. cerevisiae deletion strains, locus YMR223W, strain ubp8, active compounds read low 1.02 | S. cerevisiae deletion strains, locus YMR231W, strain pep5, active compounds read low 0.976 | S. cerevisiae deletion strains, locus YMR307W, strain GAS1, active compounds read low 0.965 | S. cerevisiae deletion strains, locus YNL067W, strain RPL9B, active compounds read low 0.998 | S. cerevisiae deletion strains, locus YNL071W, strain lat1, active compounds read low 0.986 | S. cerevisiae deletion strains, locus YNL153C, strain GIM3, active compounds read low 1.01 | S. cerevisiae deletion strains, locus YNL183C, strain NPR1, active compounds read low 0.951 | S. cerevisiae deletion strains, locus YNL209W, strain ssb2, active compounds read low 0.968 | S. cerevisiae deletion strains, locus YNL233W, strain BNI4, active compounds read low 1 | S. cerevisiae deletion strains, locus YNL248C, strain rpa49, active compounds read low 0.958 | S. cerevisiae deletion strains, locus YNL250W, strain rad50, active compounds read low 1 | S. cerevisiae deletion strains, locus YNL271C, strain bni1, active compounds read low 0.995 | S. cerevisiae deletion strains, locus YNL298W, strain CLA4, active compounds read low 1.02 | S. cerevisiae deletion strains, locus YNL307C, strain MCK1, active compounds read low 1.02 | S. cerevisiae deletion strains, locus YNL322C, strain KRE1 (second series), active compounds read low 0.974 | S. cerevisiae deletion strains, locus YNR049C, strain mso1, active compounds read low 0.979 | S. cerevisiae deletion strains, locus YNR052C, strain pop2, active compounds read low 1.02 | S. cerevisiae deletion strains, locus YOL006C, strain TOP1, active compounds read low 1.09 | S. cerevisiae deletion strains, locus YOL012C, strain htz1 1.01 | S. cerevisiae deletion strains, locus YOL147C, strain pex11, active compounds read low 1.01 | S. cerevisiae deletion strains, locus YOR001W, strain rrp6, active compounds read low 0.982 | S. cerevisiae deletion strains, locus YOR061W, strain CKA2, active compounds read low 0.999 | S. cerevisiae deletion strains, locus YOR069W, strain VPS5, active compounds read low 0.993 | S. cerevisiae deletion strains, locus YOR070C, strain gyp1, active compounds read low 0.982 | S. cerevisiae deletion strains, locus YOR080W, strain dia2, active compounds read low 0.983 | S. cerevisiae deletion strains, locus YOR083W, strain WHI5, active compounds read low 0.988 | S. cerevisiae deletion strains, locus YOR106W, strain vam3, active compounds read low 0.952 | S. cerevisiae deletion strains, locus YOR136W, strain idh2, active compounds read low 1.02 | S. cerevisiae deletion strains, locus YOR144C, strain elg1, active compounds read low 1.01 | S. cerevisiae deletion strains, locus YOR184W, strain ser1, active compounds read low 1.02 | S. cerevisiae deletion strains, locus YOR231W, strain MKK1, active compounds read low 0.98 | S. cerevisiae deletion strains, locus YOR265W, strain rbl2, active compounds read low 0.976 | S. cerevisiae deletion strains, locus YOR270C, strain vph1, active compounds read low 0.944 | S. cerevisiae deletion strains, locus YOR290C, strain snf2, active compounds read low 1 | S. cerevisiae deletion strains, locus YOR316C, strain cot1, active compounds read low 1.02 | S. cerevisiae deletion strains, locus YPL051W, strain arl3, active compounds read low 0.986 | S. cerevisiae deletion strains, locus YPL078C, strain atp4, active compounds read low 0.961 | S. cerevisiae deletion strains, locus YPL106C, strain sse1, active compounds read low 0.954 | S. cerevisiae deletion strains, locus YPL240C, strain hsp82, active compounds read low 0.976 | S. cerevisiae deletion strains, locus YPL256C, strain CLN2, active compounds read low 1.05 | S. cerevisiae deletion strains, locus YPR119W, strain clb2, active compounds read low 1.01 | S. cerevisiae deletion strains, locus YPR141C, strain kar3, active compounds read low 0.994 | S. cerevisiae deletion strains, locus YPR163C, strain tif3, active compounds read low 1.01 | S. cerevisiae deletion strains, locus YPR167C, strain met16, active compounds read low 1.01 | S. cerevisiae deletion strains, strain wtn01, active compounds read low 1.01 | S. cerevisiae strains, strain wild type, active compounds read low 0.999
